Measured values reported in the supplement of paper PMC10681739.

These sequences were tested against RUNX1 (UniProt Q01196) (assay: RUNX1 binding intensity (PBM fluorescence), RUNX1 alone (arbitrary fluorescence units); higher = stronger binding). Details: RUNX1 concentration 2 nM; ETS1 concentration 0 nM.
Method: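 Cooperative gcPBM on 36-bp genomic probes with neighbouring ETS1 and RUNX1 sites. Recombinant human RUNX1 (2 nM) was incubated alone or with ETS1 (25 nM) and detected with anti-RUNX1 antibody plus Alexa488 secondary. Values are medians over 4 replicate spots; the RUNX1+ETS1 data were normalised to the RUNX1-only data. The probes sit in constant array flanks that are not printed.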
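Further: Full-length recombinant human RUNX1 bound to double-stranded 36-bp genomic probes on a high-density microarray, scored as Alexa488 fluorescence per spot via anti-RUNX1 antibody, median of four replicate spots.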

Chain of RUNX1 (Q01196 whole entry): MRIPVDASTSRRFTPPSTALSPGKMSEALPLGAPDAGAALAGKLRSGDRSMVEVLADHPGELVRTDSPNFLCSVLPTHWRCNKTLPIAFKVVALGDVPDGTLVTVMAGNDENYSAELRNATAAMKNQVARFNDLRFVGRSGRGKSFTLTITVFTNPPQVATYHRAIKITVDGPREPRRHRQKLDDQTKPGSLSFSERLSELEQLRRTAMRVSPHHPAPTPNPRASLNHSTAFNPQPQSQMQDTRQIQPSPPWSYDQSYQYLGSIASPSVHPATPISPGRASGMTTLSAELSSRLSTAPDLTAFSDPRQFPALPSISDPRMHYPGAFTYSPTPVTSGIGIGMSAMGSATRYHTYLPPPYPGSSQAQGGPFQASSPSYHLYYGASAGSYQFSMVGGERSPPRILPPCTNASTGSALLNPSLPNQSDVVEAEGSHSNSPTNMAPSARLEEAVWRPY

Sequence	RUNX1 binding intensity
AGCTTCCTGTTTGGCCTTGCTGATGTCACCGCATTA	932
CACCCAGTTTGAACTTCCTGGCGGTTTTGTTTACAC	972
AAGGCGGTACTTCCTCCAGCATTTGCCGCAAGTTAT	768
TGATGCACTTCCTGAGGGCCCGCATGTGGTAAACAC	834
GAAACGTCACCCAGAGGAAACCCACAAGGGGCGTGG	875
AAAGAGGAAATCACGTACCCGAAAACCACATGCACA	1010
TGAGAAAGCTATTTCCGCCCACAAAGAGGCAAGTCT	763
GCGCCCGGAAGGAAGGCTGGGGTAGGTTGTGGTTTC	830
TTGATTGGAGCAGGATGTGGTCAGAACAGTATGCAG	794
CTGGGCTCGCCAGGCGGAAGTGGTTGGAGACTGCGT	668
TCGCTTCCGGTGTCGGTTACAGACTGTGGTTGCCAT	906
CTTTGCTGCAGGATGTTCTAACCACAAGCCCAGGAG	3030
ACCTTCTGTTCCCTTCCTCAGACCGCAGGCGAGATG	1620
GCGCCAGTCACCGTTTCCTGTGGTTTGCTGCCCGCC	1050
GCGCCCTCCAGGAAACGCCGCGGTTTACTGTCTGCC	912
GCATTGTGCTTCCGCTCGGGGAAAGACCGCTTACGG	851
CTTACCTACAGTTCCGCTTGCTGTGGTTTCAGTTAC	1040
CATGGTGGTGACGCAGGATGTGGTGGTGGTGTAGAA	707
AGATGCAGAACAGGAAGTGGTTTAGAAAGCCACTCT	827
CCTGTTTCCTGCCATCTGCCCTTCCTTTGTGGTCAA	3310

Sequence	RUNX1 binding intensity
AAAAAGCCGGATGTGAAGGCTGTGGTTCTCAACCCG	745
GGACTGCGTTTCCGGACACTGCGGGTGCCGGTAGCC	671
GGCAGCCGGCTTCCGGCTGTGGGTGGTGCGGGGGAC	676
GCATCATCACTTCCTGTTGTGGGCAGTCGTTGCCTG	843
GAAGCTCCCCAAACAGGATGTGGTTAGGGAGAGGGG	879
GACTTTTACGGAAATAGCAGTCCAAAACCGCGTCTA	868
GACCGAGAGGAAGCAGCAAGGATCCTGCGGTTCCAG	821
GCGATCGGAGCGGAAGTGGAGCTACCGCCACCGCCG	819
AGGCCCGGATACCCGCCCCCAAAACCGCGTCCACAA	1040
ACCAGCCCAGGAAGCATCTGCGGTTCAAGTGGCCAC	1130
CCAGGGCCGGAAGTGCTGGTGGTGGTTTCCATCATG	733
GAGGCCGAAAGGAAGTTTGAGGTTAAGCACAAGATG	792
GGCTGGCCTAGGAACTTCCGCCACAAGTCCCGCCCC	822
GAAGTCACATCCTGTCTGTTGCGGCAGGGCACAGAG	756
TCATTTCCTCTGGTGTTATTGTGTTGTGGTTTTAAG	1580
CAACACAGGATGTGCAGTATTATACCGCAAAGCACT	1150
ACAATAACAGGAAGTGGTGGGGACTGCGGTGACCTG	865
ACCCCAAGCCCAGGATGTGGTTTGGCCACTATTGAG	859
CCAGAATGCAGGAAGTGCTGTGGTTTGACTTTGTTT	831
TAAGTGCAGGAAACGGCTGTGTGGGTGTCAGTGATT	689
